# In PubChem BioAssay AID431 (Sanford-Burnham Center for Chemical Genomics, 2006):
# Among all 63,000 compounds or so, about 1,100 (1.7%) were called active.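 How the source made its calls: active means compounds whose percent cytotoxicity in the single-dose primary screen, scaled between solvent and toxic-drug controls, exceeds 50; inactive means the rest.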 The full list was thinned out, with actives kept by preference. Potency and affinity values are given separately.
# Assay: viability loss of HPDE-C7K cells – cell-based, fluorescence, HTS, primary screen (AID 431);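 further: 0% = DMSO solvent wells and 100% = doxorubicin-treated wells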
# Settings: HPDE-C7K KRASV12 cells, Alamar Blue viability, 48 h; at 10 µM; stronger effect = higher value
row,Compound,cytotoxicity
1,FC(F)(F)c1cc(-c2ccco2)nc(-n2nnc3ccccc32)n1,3.9% (inactive)
2,O=C(COc1ccccc1)Nc1ccccc1N1CCCCC1,-5.3% (inactive)
3,Cc1ccc(NC(=O)CSc2nnc(COc3ccc(C#N)cc3)n2-c2ccccc2)cc1C,-3.3% (inactive)
4,O=C(Nc1ccc(-c2nc3ncccc3o2)cc1)c1ccco1,-8.5% (inactive)
5,CCn1c(SCC(=O)Nc2nc(-c3ccccc3)cs2)nnc1-c1ccccc1,23.1% (inactive)
6,COc1ccc(-n2nnc3c(SCc4ccccc4)ncnc32)cc1,2.7% (inactive)
7,CS(=O)(=O)N1CCC(c2noc(-c3ccc(C(F)(F)F)cc3)n2)CC1,0.2% (inactive)
8,Cc1sc2nc(SCC(=O)c3cc(C)n(CC4CCCO4)c3C)n(C(C)C)c(=O)c2c1C (stereo not drawn),22.2% (inactive)
9,CC(C)(C)C1CCc2onc(C(=O)Nc3cnn(Cc4ccc(F)cc4)c3)c2C1 (stereo not drawn),81.6% (active)
10,CCOC(=O)CSc1nc2cc(OC)ccc2cc1C#N,12.3% (inactive)
11,COc1ccc(NC(=O)CSc2nnc(-c3ccncc3)n2CC2CCCO2)c(OC)c1 (stereo not drawn),-18.3% (inactive)
12,CCc1ccc(-n2c(SCC(=O)Nc3cc(C)[nH]n3)nc3[nH]ncc3c2=O)cc1,-4.9% (inactive)
13,O=C(NCc1ccc2c(c1)OCO2)c1cnc2n(c1=O)CCS2,11.4% (inactive)
14,O=C(c1ccc(Cl)cc1)c1ccc(OCC(O)CN2CCOCC2)cc1 (stereo not drawn),2.3% (inactive)
15,O=C(CSCc1ccccc1)NC1CCSC1=O (stereo not drawn),11.9% (inactive)
16,O=C(Nc1nccs1)Oc1ccccc1,0.7% (inactive)
17,Clc1ccc(-c2nnc3sc(Cc4cccs4)nn23)c(Cl)c1,-3.4% (inactive)
18,CC1CCCC(C)N1C(=O)Cn1c(=O)sc2ccccc21 (stereo not drawn),0.8% (inactive)
19,Cc1ccc(O)c(-c2cc(C(=O)Nc3ccc(S(=O)(=O)N4CC(C)OC(C)C4)cc3)[nH]n2)c1 (stereo not drawn),-13.4% (inactive)
20,Oc1ccccc1-c1cc(C(F)(F)C(F)F)[nH]n1,-5.1% (inactive)
21,O=C(c1ccc(COc2ccccc2Cl)o1)N1CCN(c2ccccc2)CC1,24% (inactive)
22,OC(CN1CCOCC1)CN(c1ccccc1)c1ccccc1 (stereo not drawn),-10.7% (inactive)
23,CCOc1ccc(Cl)cc1S(=O)(=O)n1nnc2ccccc21,4.6% (inactive)
24,Cc1cc2nc(C(F)(F)F)[nH]c(=O)n2n1,2.8% (inactive)
25,CCN(CC)c1ccc(NC(=O)c2c(OC)cccc2OC)c(C)c1,-0.6% (inactive)

row,Compound,cytotoxicity
1,CC1=C(C#N)c2nc(N)c(C#N)c(C)c2/C1=C\c1ccccc1,107% (active)
2,Cc1n[nH]c(C)c1C(=O)CC1(O)C(=O)N(CCc2ccccc2)c2ccc(Cl)cc21 (stereo not drawn),16.8% (inactive)
3,CCOC(=O)C1=C(C)NC2=C(C(=O)c3ccccc32)C1c1cccnc1 (stereo not drawn),12.3% (inactive)
4,CCC(C)(C)NC(=O)C(c1cccn1C)N(C(=O)Cn1nnc2ccccc21)c1ccc(OC)cc1 (stereo not drawn),41.6% (inactive)
5,CC(=O)Nc1cc(C(F)(F)F)ccc1N1CCOCC1,-2.7% (inactive)
6,CC(C)(C)c1ccc(C(O)CCCN2CCC(C(O)(c3ccccc3)c3ccccc3)CC2)cc1 (stereo not drawn),121% (active)
7,Nc1c(C(=O)NC2CCCC2)c2nc3ccccc3nc2n1N,10.7% (inactive)
8,COC(=O)c1sccc1NC(=O)c1ccncc1,5.9% (inactive)
9,O=C(Cc1cn2ccsc2n1)NCc1ccccc1,-14.8% (inactive)
10,O=S(=O)(c1ccc(Nc2ccc3c(c2)OCO3)nc1)N1CCOCC1,-0.1% (inactive)
11,CC(=O)O[C@]1(C(C)=O)CC[C@H]2[C@@H]3C[C@H](C)C4=CC(=O)CC[C@]4(C)[C@H]3CC[C@@]21C,3.4% (inactive)
12,Cc1cccc2cc(C(c3nnnn3CC3CCCO3)N3CCc4ccccc4C3)c(=O)[nH]c12 (stereo not drawn),-7.5% (inactive)
13,COc1ccccc1C(=O)N1CCN(S(=O)(=O)Cc2ccccc2)CC1,-0.3% (inactive)
14,N#Cc1nc(COc2ccccc2)oc1NCCN1CCOCC1,-18.1% (inactive)
15,CN1C(=O)CC(N2CCN(C(c3ccccc3)c3ccccc3)CC2)C1=O (stereo not drawn),-16.6% (inactive)
16,CCOc1ccc(-c2cc(C(=O)N3CCN(c4ccccn4)CC3)c3ccccc3n2)cc1,53% (active)
17,COc1cc(S(=O)(=O)NCC2CCCO2)c(OC)cc1Cl (stereo not drawn),-5.9% (inactive)
18,Cc1[nH]c2ccccc2c1NC(=O)CN1CCN(c2cccc(C(F)(F)F)c2)CC1,70% (active)
19,Cc1c(C(=O)N2CCCCC2)sc(NC(=O)C2CC2)c1C#N,2.5% (inactive)
20,CCS(=O)(=O)N1CCCC(C(=O)NCc2ccccc2Cl)C1 (stereo not drawn),14.1% (inactive)
21,Cn1nc(-c2ccc(Cl)cc2)c2cc(C(=O)N3CCOCC3)sc21,8.6% (inactive)
22,COc1ccc(-c2nnc(Nc3nc4c(OC)cccc4s3)o2)cc1,59.3% (active)
23,Cn1nc(-c2ccc(Cl)cc2)c2cc(C(=O)NCCCN3CCOCC3)sc21,9.2% (inactive)
24,O=C(NCC1CCCO1)c1cc(-c2ccncc2)nc2ccc(S(=O)(=O)N3CCOCC3)cc12 (stereo not drawn),-15.7% (inactive)
25,CCn1c(-c2ccco2)nc2ccccc21,5.1% (inactive)

row,Compound,cytotoxicity
1,CCOC(=O)C1CCN(C(=O)c2ccc(Cl)c(Cl)c2)CC1,-6.5% (inactive)
2,CCOC(=O)c1c(C)c(C(=O)N2CCCCCC2)c(C)n1CC,-2.8% (inactive)
3,COC(=O)c1ccc(CSc2nc3c(cnn3-c3ccc(C)c(C)c3)c(=O)[nH]2)o1,8% (inactive)
4,Cc1ccc(-n2c3c(cc(C(=O)Nc4cccc(C)n4)c2=O)C(=O)CCC3)cc1,-27.1% (inactive)
5,Cn1c(N2CCN(c3ccccn3)CC2)nc2c1c(=O)n(Cc1ccc(Cl)cc1)c(=O)n2C,70% (active)
6,COc1cccc(-c2nnc(NC(=O)c3ccccc3Br)o2)c1,24.6% (inactive)
7,Clc1ccc(C2=Nn3c(nnc3-c3n[nH]c4c3CCC4)SC2)cc1,25.9% (inactive)
8,Cc1cc(NC(=O)CSc2nc3c(c(=O)n2-c2ccccc2)SC(C)C3)no1 (stereo not drawn),5.9% (inactive)
9,CCOc1ccc(C2CC(=O)c3c([nH]c(C(=O)OC)c3C)C2)cc1OC (stereo not drawn),6.3% (inactive)
10,COC(=O)c1ccc(CN2C(=O)NC3(CCCCC3C)C2=O)o1 (stereo not drawn),3.4% (inactive)
11,O=C(Nc1ccccc1C(F)(F)F)N1CCN(c2ccc3nnc(-c4ccc(F)cc4)n3n2)CC1,1.9% (inactive)
12,Cc1onc(-c2c(F)cccc2Cl)c1C(=O)OCC(=O)NCc1ccco1,0.8% (inactive)
13,Cc1ccccc1Cn1cc(NC(=O)c2cc3nc(-c4ccco4)cc(C(F)(F)F)n3n2)cn1,30.9% (inactive)
14,CCOc1c(OC)cccc1C1CC(=O)Nc2cc3c(cc21)OCCO3 (stereo not drawn),8.9% (inactive)
15,Cn1c(CNc2ccc(Cl)cc2)nc2ccccc21,-9.8% (inactive)
16,COC(=O)C(C)NC(=O)C(C)NC(=O)OCc1ccccc1 (stereo not drawn),8% (inactive)
17,COc1ccc2nc3oc(C(=O)N4CCN(c5cccc(Cl)c5)CC4)cc3cc2c1,25.9% (inactive)
18,Cc1cc(O)cc(=O)n1Cc1ccco1,-8.3% (inactive)
19,O=C(CSc1nnc(NCc2ccccc2)s1)c1ccco1,-6.2% (inactive)
20,Cn1c(=O)[nH]c(=O)c2c1nc(N1CCOCC1)n2CC(O)COc1ccccc1 (stereo not drawn),-14.2% (inactive)
21,CCNc1ccc2c(Cl)cc(=O)oc2c1,6.3% (inactive)
22,Cc1c(NC(=O)c2ccc(Br)o2)c(=O)n(-c2ccccc2)n1C,12.6% (inactive)
23,Fc1ccc(Cn2nnnc2CN2CCN(C3CCCC3)CC2)cc1,5.5% (inactive)
24,O=C(NC1CCCCCC1)c1c(O)c2ccccc2[nH]c1=O,-13.7% (inactive)
25,COc1ccc(OC)c(S(=O)(=O)N(C)CC(=O)N2CCN(c3cccc(Cl)c3)CC2)c1,-14.2% (inactive)

row,Compound,cytotoxicity
1,COc1cccc(C2C=C(c3ccc(Br)s3)Nc3ncnn32)c1OC (stereo not drawn),-7.6% (inactive)
2,CCOc1ccccc1NC(=O)CN(c1cc(C)cc(C)c1)S(=O)(=O)c1c(C)noc1C,-9.2% (inactive)
3,CCc1ccc(OCC(=O)N(C)C)c(Br)c1,7% (inactive)
4,Clc1ccc(OCc2nn3c(C4CCCCC4)nnc3s2)cc1,17.1% (inactive)
5,O=C(CN(Cc1ccco1)C(=O)CNS(=O)(=O)c1ccc(Cl)cc1)NCc1ccc(F)cc1,77.7% (active)
6,CCCOc1ccc2nc(NC(=O)OC)[nH]c2c1,61.1% (active)
7,O=C(Nc1sc2c(c1C(=O)O)CCC2)c1cccs1,5.8% (inactive)
8,CCCCc1n[nH]c2c1C(=O)CC(C)(C)C2,1.2% (inactive)
9,O=C(Nc1ccccc1C(=O)O)c1ncn[nH]1,-10% (inactive)
10,O=C(Nc1ccc2oc(Cc3ccc(Cl)cc3)nc2c1)c1cccnc1,58.3% (active)
11,O=C(C1CCN(S(=O)(=O)Cc2ccccc2)CC1)N1CCN(c2ncccn2)CC1,11.4% (inactive)
12,N#C/C(C(=O)N1CCOCC1)=C1\Nc2ccccc2S1,14.5% (inactive)
13,CNS(=O)(=O)c1ccc(Oc2ccc(S(=O)(=O)NC)cc2)cc1,9.9% (inactive)
14,Cc1ccc2c(C)nc(Nc3nc(CSc4nnnn4-c4ccccc4)cc(=O)[nH]3)nc2c1,54.8% (active)
15,CSc1nc2ccc(S(=O)(=O)NC3CCCCC3)cc2s1,6.2% (inactive)
16,Cc1occc1-c1nnc(SCC(=O)N2CCCc3ccccc32)n1Cc1ccco1,-3.2% (inactive)
17,O=S1(=O)CCC(NCC2CCCO2)C1 (stereo not drawn),6.3% (inactive)
18,COc1ccc2c(c1)N1CCN=C1N2C,-12% (inactive)
19,CCc1ccc2[nH]c(=O)c(CN(Cc3ccc4c(c3)OCO4)Cc3nnnn3C3CCCC3)cc2c1,54.8% (active)
20,c1ccc(-c2ccc(-c3nc(-c4ccccn4)no3)cc2)cc1,-2.8% (inactive)
21,CCOc1ccc(Nc2cc(C)nc(-n3nc(C)cc3C)n2)cc1,40.7% (inactive)
22,O=C(Nc1ccc(N2CCN(C(=O)c3ccccc3)CC2)c(Cl)c1)c1ccco1,-11% (inactive)
23,CC1CC(c2ccccc2)n2nc(NC(=O)CCc3ccccc3)nc2N1 (stereo not drawn),3.9% (inactive)
